The assay has as its system OVCAR-3-derived ovarian cancer stem-like cells (spheroids). Put plainly: cell growth relative to untreated control; higher = more growth (less inhibition). As to conditions: 2.29 µM; 96 h. The method in brief: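 After trypsin dissociation, OVCAR-3 spheroid-derived stem-like cells were placed in ultra-low attachment 96-well plates at 50,000 cells/mL in stem cell medium and preincubated for 24 h. Treatment at 2.29 uM followed for 96 h at 37°C, 5% CO2, with 4 replicate wells per compound. A 4 h TOX8 resazurin fluorescence read (ex 560/em 590 nm) gave viability, from which percent growth relative to untreated wells was derived after blank subtraction and Grubbs outlier removal.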

SMILES strings stand for the structures. ± gives the standard deviation.

`CN(Cc1cnc2nc(N)nc(N)c2n1)c1ccc(C(=O)N[C@@H](CCC(=O)O)C(=O)O)cc1` displayed a cell growth of 96.7 ± 31%.
In turn, `CCCCCCCCCCSCC(CO)NC(=O)/C=C/c1c(C)[nH]c(=O)[nH]c1=O` (configuration not stated) registered a cell growth of 107 ± 23%.
Under `[N-]=[N+]=NC1=NNC2(C(=O)N1)c1ccccc1-c1ccccc12` stands 99.3 ± 38%; under `O=C1C(c2cnc3ccccc3n2)=C(O)c2ccccc21`, 197 ± 48%.
Consider `COc1ccc(-c2csc(=[N+]3CCCCC3)s2)cc1`, for which the cell growth amounted to 80 ± 11%.
In the case of `CC(C)C1=CC2=CC[C@@H]3[C@](C)(CCC[C@@]3(C)C(=O)O)[C@H]2CC1`, the cell growth amounted to 114 ± 10%.
Compound `CN(C)c1ccc(/C=N/N=C2\C(=O)Nc3c(Cl)cc(Cl)cc32)cc1` came in with a cell growth of 106 ± 28%.
Take `Cc1ccc(CC2(OCCN(C)C)CCC(C(C)(C)C)CC2)cc1` (configuration not stated): the cell growth is 82.2 ± 24%.
Turning to `CSc1ccc(NC(=O)CCl)cc1`, the cell growth was 80.8 ± 14%.
The same measure for `O=C1/C(=C\c2ccc(Cl)c(Cl)c2)CN(C(=O)CCN2CCOCC2)C/C1=C\c1ccc(Cl)c(Cl)c1`: 63.5 ± 9.5%; for `C=C(C)[C@@H]1CC[C@]2(CO)CC[C@]3(C)[C@H](CC[C@@H]4[C@@]5(C)CC[C@H](O)C(C)(C)[C@@H]5CC[C@]43C)[C@@H]12`: 90 ± 24%; for `CN1CCN(CCNc2ccc(CO)c3sc4ccccc4c(=O)c23)CC1`: 49.7 ± 14%.
The same measure for `Cc1c2ccncc2cc2c1[nH]c1ccccc12`: 101 ± 20%; for `COc1ccc(C2C(C)C(=O)C(C)C(c3ccc(OC)cc3)N2N=O)cc1` (configuration not stated): 110 ± 23%; for `CCCCCCC1CC(=O)C1(Cl)Cl` (configuration not stated): 104 ± 16%.
The compound `Nc1nc(N)c2cc(Sc3cccc(C(F)(F)F)c3)ccc2n1` yielded a cell growth of 94.4 ± 24%.
As for `O=C1Cc2c(-c3ccccc3)cc(-c3cccc(Cl)c3)nc2-c2ccccc2N1`, the cell growth is 99.6 ± 21%.

(Values after the supplement of paper PMC3484114.)
